Six compounds from PubChem BioAssay (NCI) can be followed below.

Several values for one entry are separate records, joined by “and”; a condition that tells them apart may be missing. Identical values can stand only once. About 83,000 compounds went through this panel and 20% of them were active in at least one assay; those are over-represented in the sample as a whole.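 Results are percent growth after 48 hours of single-concentration exposure. 100 means growth as in untreated cells, lower positive values show inhibition; negative values down to -100 show cell death.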 Unmarked numbers belong to inactive results. Activity calls are given as the source filed them. Rule for the calls: active = growth percent below 10; inactive = the rest.

Test systems include HCT-15 colon; HT29 colon; SNB-75 CNS; SNB-19 CNS; U251 CNS; PC-3 prostate; SK-MEL-5 melanoma; UACC-62 melanoma; LOX IMVI melanoma; SK-MEL-28 melanoma; SK-MEL-2 melanoma; EKVX NSCLC; SN12C renal; UO-31 renal; TK-10 renal; ACHN renal; CAKI-1 renal; A498 renal; CCRF-CEM leukemia; MOLT-4 leukemia.
Assay in all cases: NCI-60 one-dose screen, 48 h (100 = growth as untreated, 0 = no growth, -100 = all killed)
What all share (settings): 10 µM unless noted

With `NNCCc1ccccc1`, the growth with HCT-15 colon is 99.7% and 91.6%; in the experiment on HT29 colon it was 96.5% and 100%; in the experiment on SNB-75 CNS it was 107% and 78.7%; with SNB-19 CNS, 98.5% and 102%; in the experiment with U251 CNS, 104% and 93.7%; with PC-3 prostate it was 92% and 94.6%. Also, the growth in the experiment with SK-MEL-5 melanoma is 90.7% and 93.7%; in the experiment on UACC-62 melanoma, 89.9%; in the experiment on LOX IMVI melanoma, 98.2% and 88%; with SK-MEL-28 melanoma, 110% and 95.5%; in the experiment with SK-MEL-2 melanoma, 100% and 106%; with EKVX NSCLC, 101% and 86.2%. Moreover, the growth in the experiment on SN12C renal is 96.2% and 93%; in the experiment on UO-31 renal it was 77.5%; in the experiment with TK-10 renal it was 118%; with ACHN renal it was 92% and 89.9%; with CAKI-1 renal, 99.7% and 88.3%; in the experiment with A498 renal, 105% and 88.4%. In addition, the growth in the experiment on CCRF-CEM leukemia was 90.9% and 106%; with MOLT-4 leukemia it was 104% and 96.4%.
Consider `COc1ccc(-c2cc(-c3cccc(Cl)c3)c(C#N)c(=O)[nH]2)c(OC)c1`, for which the growth in the experiment on HCT-15 colon was 97.7%; in the experiment on HT29 colon it was 118%; with SNB-75 CNS, 72.7%; in the experiment with SNB-19 CNS, 94.2%; in the experiment with U251 CNS it was 96.4%; in the experiment on PC-3 prostate, 92.3%. The growth was 94.2% in the experiment with SK-MEL-5 melanoma; 90.7% with UACC-62 melanoma; 101% in the experiment with LOX IMVI melanoma; 92.2% in the experiment with SK-MEL-28 melanoma; 105% with SK-MEL-2 melanoma; 95.2% with EKVX NSCLC. In addition, the growth in the experiment on SN12C renal was 97.1%; in the experiment on UO-31 renal, 85.3%; in the experiment with TK-10 renal, 103%; in the experiment on ACHN renal it was 97.2%; with CAKI-1 renal, 90.9%; with A498 renal, 68.2%. Moreover, the growth with CCRF-CEM leukemia was -2.24% (active); with MOLT-4 leukemia, 103%.
With `O=C(CN1C(=O)S/C(=C\C(Cl)=C\c2ccccc2)C1=O)NCCCn1ccnc1`, the growth in the experiment on HCT-15 colon is 1.15% (active); with HT29 colon, 10.5%; in the experiment on SNB-75 CNS, 32%; in the experiment on SNB-19 CNS, 57.5%; in the experiment on U251 CNS, 45.6%; in the experiment with PC-3 prostate, 45.8%. Further, the growth is 64.1% in the experiment on SK-MEL-5 melanoma; 18.8% with UACC-62 melanoma; -52.3% (active) in the experiment with LOX IMVI melanoma; 12.4% with SK-MEL-28 melanoma; 38.2% in the experiment on SK-MEL-2 melanoma; 41.2% in the experiment with EKVX NSCLC. Besides, the growth was 26.1% with SN12C renal; 48.7% with UO-31 renal; 36.2% in the experiment on TK-10 renal; 5.51% (active) in the experiment on ACHN renal; 50.5% in the experiment on CAKI-1 renal; 95.7% in the experiment on A498 renal. For the same compound, the growth with CCRF-CEM leukemia is 5.11% (active); in the experiment on MOLT-4 leukemia, 6.18% (active).
Take `N=C(N)c1ccc(-c2ccc(-c3ccc(F)cc3)s2)nc1`: the growth in the experiment with HCT-15 colon was 10.4%; with HT29 colon, 8.67% (active); in the experiment on SNB-75 CNS, 100%; in the experiment with SNB-19 CNS it was 80.1%; with U251 CNS, 22.3%; in the experiment with PC-3 prostate, 65.3%. Also, the growth is 77% with SK-MEL-5 melanoma; 95.9% with UACC-62 melanoma; 18.6% in the experiment on LOX IMVI melanoma; 102% with SK-MEL-28 melanoma; 101% with SK-MEL-2 melanoma; 79.3% in the experiment with EKVX NSCLC. For the same compound, the growth is 75.3% in the experiment on SN12C renal; 74.1% with UO-31 renal; 108% in the experiment with TK-10 renal; 76% with ACHN renal; 65.4% with CAKI-1 renal; 79% in the experiment with A498 renal. Also, the growth in the experiment with CCRF-CEM leukemia was 47.8%; with MOLT-4 leukemia it was 26.3%.
On to `COCCn1cc(-c2nc(-c3cn(CCOC)c4ncccc34)cs2)c2ccccc21`, for which the growth was 18.1% in the experiment on HCT-15 colon; 89.5% in the experiment on HT29 colon; 64.6% in the experiment with SNB-75 CNS; 71.1% with SNB-19 CNS; 72.8% in the experiment with U251 CNS; 73.1% in the experiment on PC-3 prostate. Besides, the growth in the experiment on SK-MEL-5 melanoma was 7.97% (active); with UACC-62 melanoma, 87.1%; in the experiment on LOX IMVI melanoma, 86.1%; in the experiment on SK-MEL-28 melanoma it was 105%; with SK-MEL-2 melanoma, 59.9%; with EKVX NSCLC, 27.9%. For the same compound, the growth in the experiment on SN12C renal was 107%; in the experiment with UO-31 renal, 98.6%; with TK-10 renal, 33.3%; in the experiment with ACHN renal, 91.6%; in the experiment with CAKI-1 renal, 94.6%; in the experiment with A498 renal, 123%. The growth in the experiment with CCRF-CEM leukemia was 128%; in the experiment on MOLT-4 leukemia, 122%.
`O=C(Cn1cc(CN2CCN(c3ccnc4cc(Cl)ccc34)CC2)nn1)Nc1cccc([N+](=O)[O-])c1`: the growth is 102% with HCT-15 colon; 101% in the experiment on HT29 colon; 83.4% in the experiment on SNB-75 CNS; 90.3% in the experiment on SNB-19 CNS; 81.6% in the experiment on U251 CNS; 58.5% in the experiment with PC-3 prostate. The growth in the experiment with SK-MEL-5 melanoma was 70.1%; in the experiment on UACC-62 melanoma, 70.8%; in the experiment on LOX IMVI melanoma it was 85.1%; with SK-MEL-28 melanoma it was 104%; in the experiment on SK-MEL-2 melanoma it was 97.1%; with EKVX NSCLC it was 94.4%. In addition, the growth in the experiment on SN12C renal is 92.9%; in the experiment with UO-31 renal, 63.4%; in the experiment with TK-10 renal, 105%; in the experiment on ACHN renal, 87.7%; in the experiment on CAKI-1 renal it was 76.4%; in the experiment with A498 renal, 90.7%. The growth in the experiment with CCRF-CEM leukemia is 33.8%; in the experiment with MOLT-4 leukemia, 80%.
